Compound activity deposited in PubChem by several laboratories.
BaF3 parental – parental Ba/F3 cell viability inhibition, counter-screen for JAK2V617F inhibitor project, murine pro-B, CellTiter-Glo luminescence. CellTiter-Glo ATP luminescence. inhibition, % at 5.6 µM. hit rate 1.1% among 220,000. AID 1486, 2009;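 active = inhibition above a per-campaign cutoff, the mean inhibition of all tested compounds plus 3 SD, cut at about 27% in these data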
IEC-6 tox-1 – cytotoxicity in IEC-6 intestinal epithelial cells, primary screen, cytotoxicity control for KLF5 inhibitor project, cell-based, luminescence; IEC-6 cytotoxicity, luminescence viability; inhibition, % at 5 µM; hit rate 0.78% among 290,000; AID 1825, 2009
KLF5 inh – KLF5 expression inhibitors, primary screen, DLD-1 cells, luminescence | DLD-1 KLF5 promoter-luciferase reporter | AID 1700, 2009 | inhibition, % at 5 µM | hit rate 0.23% among 290,000;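 active = inhibition above a per-plate limit of that plate's mean compound inhibition plus 3 SD, cut at about 60% in these data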;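 note: higher means less KLF5 promoter-driven luciferase light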
APP 5UTR inh – inhibitors of APP translation via 5'UTR reporter, primary screen, APP 5'UTR luciferase, SH-SY5Y cells; SH-SY5Y APP 5'UTR-luciferase reporter, luminescence; inhibition, % at 2 µM; hit rate 0.82% among 190,000; AID 1285, 2008;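 active = inhibition above a set limit, derived from the sample mean plus 3 SD, cut at about 45% in these data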
Ba/F3 V617F tox – reduced viability of JAK2V617F-dependent Ba/F3 cells, primary screen, JAK2V617F inhibitor project, cell-based, Ba/F3 EpoR-JAK2V617F, luminescence; ATP luminescence; AID 1446, 2008; inhibition, % at 5.6 µM; hit rate 1.1% among 220,000;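 active = inhibition above the campaign mean plus 3 SD over all tested compounds, cut at about 24% in these data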;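 note: cytokine-independent growth of Ba/F3 cells driven by EpoR plus mutant JAK2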
aSyn UTR inh – MLPCN primary screen, SNCA 5' untranslated region; alpha-synuclein 5'UTR reporter, inhibitor activity; inhibition, % (tested at 7.5 µM); hit rate 0.82% among 300,000; AID 1813, 2009; in the data active = inhibition above about 60%;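 note: H4 neuroglioblastoma cells stably carrying SNCA 5'UTR luciferase fusion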
BaF3 tox 2 – parental Ba/F3 cell viability inhibition, counter-screen for JAK2V617F inhibitor project, murine pro-B, CellTiter-Glo luminescence | AID 1520, 2009 | shares compounds with Ba/F3 V617F tox | cells kept alive by added IL-3 | inhibition, % at 5.6 µM | hit rate 31% among 580;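 active = cell growth inhibition above the hit limit set in the earlier mutant JAK2 cell screen, cut at about 27% in these data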
JAK2V617F confrm – viability loss in Ba/F3 EpoR-JAK2V617F cells, confirmation, JAK2V617F inhibitor project, cell-based, luminescence, triplicate; shares compounds with Ba/F3 V617F tox; CellTiter-Glo luminescence; inhibition, % at 5.6 µM; hit rate 66% among 580; AID 1521, 2009;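 active = mean inhibition above the hit cutoff derived in the earlier primary screen, cut at about 25% in these data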;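 note: higher means lower luminescence from reduced cell ATP and viability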
KLF5 inh confirm – KLF5 expression inhibitors, confirmation, DLD-1 cells, luminescence | inhibition, % at 4 µM | hit rate 79% among 610 | shares compounds with KLF5 inh | AID 1834, 2009 | DLD-1 KLF5 promoter firefly luciferase reporter;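 active = inhibition above a set limit taken from the earlier primary screen, cut at about 63% in these data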
IEC-6 tox-2 – cytotoxicity in rat IEC-6 cells, cytotoxicity control for KLF5 inhibitor project, cell-based, luminescence, triplicate. shares compounds with KLF5 inh. IEC-6 rat intestinal cells, viability luminescence. inhibition, % at 4 µM. hit rate 56% among 610. AID 1905, 2009; in the data active = inhibition above about 23%;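 note: cells exposed to compounds for 48 hours before viability read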
IEC-6 cytotox cf – cytotoxic compounds in IEC-6 epithelial cells, confirmation, cytotoxicity control, cell-based, luminescence. shares compounds with IEC-6 tox-1. IEC-6 rat intestinal epithelial viability. inhibition, % at 5 µM. hit rate 63% among 1,900
A number is an active result; n = inactive; x = no result shown. Shown are actives, neighbours in structure and some others; about 2.2% of the full set was active somewhere. Cut-off read from the data, not from the text of the source, unless noted: active = inhibition above about 22%; inactive = the rest.

SMILES	BaF3 parental	IEC-6 tox-1	KLF5 inh	APP 5UTR inh	Ba/F3 V617F tox	aSyn UTR inh	IEC-6 cytotox cf	others
COC(=O)C1=C(c2cc3ccccc3s2)C[C@@H]2CC[C@H]1N2C(=O)NCc1ccco1	x	x	x	x	x	n	x
CCn1nc(/C=C/c2ccccc2)nc2c(=O)n(C)c(=O)nc1-2	n	102	n	n	44	n	104	BaF3 tox 2=103;JAK2V617F confrm=99
O=C1CN=C(c2ccc[nH]2)c2cc(Cl)ccc2N1	37	31	n	x	54	n	n
C[C@@H]1O[C@@H](O[C@H]2C[C@@H](O)[C@]3(CO)[C@H]4[C@H](O)C[C@]5(C)[C@@H](C6COC(=O)C6)CC[C@]5(O)[C@@H]4CC[C@]3(O)C2)[C@H](O)[C@H](O)[C@H]1O (some centres undefined)	n	n	64	93	n	115	x	KLF5 inh confirm=71;IEC-6 tox-2=n
COc1cc(C)c(CNCCc2c[nH]c3ccccc23)cc1C	x	24	n	x	x	n	n
CCOC(=O)c1cc(C(O)(C(=O)OC)C(F)(F)F)c(/N=C/N(C)C)o1 (centres undefined)	n	n	n	n	n	n	x
COc1cc(C2NCc3ccccc3-n3cccc32)ccc1O (centres undefined)	n	n	n	n	n	n	x
CCCCCCC[n+]1ccc(-c2cc[n+](CCCCCCC)cc2)cc1	93	n	77	n	95	92	x	KLF5 inh confirm=63;IEC-6 tox-2=n
COc1cc2c(cc1OC)[C@@H]1C(=O)c3ccc4c(c3O[C@@H]1CO2)C[C@H](C(C)C)O4	65	35	n	x	71	n	25
C[C@@H]1CC[C@H]2[C@@H](C)C(=O)O[C@@H]3O[C@@]4(C)CC[C@@H]1[C@]32OO4	x	n	n	x	x	n	x
O=C(Nc1ccc(Cl)cc1)Nc1nccs1	79	68	n	60	85	n	60
CCCCCCC(Cl)(Cn1ccnc1)c1ccccc1 (centres undefined)	x	x	x	x	x	n	x
Cc1ncc([N+](=O)[O-])n1CCOC(N)=O	n	n	n	x	n	n	x
CN(C)c1ccc(/C=C/c2cc[n+](C)c3ccccc23)cc1	82	28	n	n	101	x	n
CCN1C[C@]2(CO)CC[C@H](OC)[C@@]34C5C[C@H]6[C@H](OC)C5[C@](O)(C[C@H]6OC)[C@@](O)(C(OC)C23)[C@@H]14 (some centres undefined)	x	x	x	x	x	n	x
COc1ccc(CNCCc2c[nH]c3ccccc23)c(OC)c1C	x	n	n	x	x	n	x
CC(C)[C@H]1C(=O)O[C@H](C(C)C)C(=O)N(C)[C@@H](C(C)C)C(=O)O[C@H](C(C)C)C(=O)N(C)[C@@H](C(C)C)C(=O)O[C@H](C(C)C)C(=O)N1C	77	89	70	n	98	86	54	KLF5 inh confirm=n;IEC-6 tox-2=n
CN(C)c1cc[n+](CC(O)C[n+]2ccc(N(C)C)cc2)cc1	x	x	x	x	x	n	x
COc1ccc(-c2nn(CCC#N)cc2C(=O)Nc2ccccc2Br)cc1[N+](=O)[O-]	n	n	n	x	n	n	x
O=C(c1ccccc1F)c1cn(CC(=O)N2CCCCC2)c2ccccc12	n	n	n	n	49	n	x	BaF3 tox 2=n;JAK2V617F confrm=n
Cc1cc(Cl)ccc1OC(C)C(=O)O (centres undefined)	n	n	n	n	n	n	x
CCOc1ccc2c(c1)c(C(C)=O)c(C)n2Cc1ccco1	n	n	n	n	n	n	x
CC(=O)OC(C)(C)/C=C/C(=O)C(C)(O)C1[C@H](O)C[C@@]2(C)C3CC=C4C(CC[C@@H](O)C4(C)C)[C@]3(CO)C(=O)C[C@]12C (some centres undefined)	x	99	90	x	x	86	97	KLF5 inh confirm=93;IEC-6 tox-2=96
Cc1nn(Cc2ccccc2Cl)c(C)c1C(=O)OCC(=O)NC1CCCC(C)C1C (centres undefined)	n	n	n	n	76	n	x	BaF3 tox 2=n;JAK2V617F confrm=n
CC[C@@]1(O)C(=O)OCc2c1cc1n(c2=O)Cc2cc3ccccc3nc2-1	93	97	62	x	98	116	72	KLF5 inh confirm=94;IEC-6 tox-2=75
SMILES	BaF3 parental	IEC-6 tox-1	KLF5 inh	APP 5UTR inh	Ba/F3 V617F tox	aSyn UTR inh	IEC-6 cytotox cf	others
CC[N+](CC)(CC)CC	x	x	x	x	x	n	x
CCN1/C(=C\C=C\C2=[N+](CC)c3ccccc3C2(C)C)C(C)(C)c2ccccc21	93	64	84	93	99	104	70	KLF5 inh confirm=104;IEC-6 tox-2=64
CCC(C)NC(=O)CCC(=O)OC1O[C@H]2OC3(C)CC[C@H]4[C@H](C)CCC(C1C)C24OO3 (some centres undefined)	x	35	84	x	x	n	23
O=C1C2CCCN2C(c2cccs2)N1c1ccccn1 (centres undefined)	n	n	n	n	n	n	x
COc1ccc(OCC#CCN2CCNCC2)cc1	x	n	n	x	x	n	x
O=C(Nc1nccs1)C(Cl)(Cl)Cl	n	n	n	n	n	n	x
CC(=O)O[C@@]12CO[C@@H]1C[C@H](O)[C@@]1(C)C(=O)[C@H](O)C3=C(C)[C@@H](O)C[C@@](O)([C@@H](OC(=O)c4ccccc4)C12)C3(C)C (some centres undefined)	x	n	n	x	x	n	x
COC12C(COC(N)=O)C3=C(C(=O)C(C)=C(N)C3=O)N1CC1C2N1C (centres undefined)	n	n	n	x	29	n	x	BaF3 tox 2=50;JAK2V617F confrm=96
C/C=C(\C)C(=O)N[C@@H](c1ccccc1)[C@@H](O)C(=O)O[C@H]1C[C@@]2(O)[C@@H](OC(=O)c3ccccc3)C3[C@](C)(C(=O)[C@H](OC(C)=O)C(=C1C)C2(C)C)[C@@H](O)C[C@H]1OC[C@@]31OC(C)=O (some centres undefined)	x	88	64	x	x	104	72	KLF5 inh confirm=88;IEC-6 tox-2=78
CCC(C)C(NC(=O)CCCNC(=O)CCC(=O)OC1O[C@H]2OC3(C)CC[C@H]4[C@H](C)CCC(C1C)C24OO3)C(=O)O (some centres undefined)	x	34	83	x	x	n	26	KLF5 inh confirm=84;IEC-6 tox-2=41
COc1ccccc1CCNCc1cccc(C(F)(F)F)c1	x	n	n	x	x	n	x
